The values that follow come from PubChem BioAssay (EPA / NIEHS).

The source made the active and inactive calls. Rule for the calls: active = hit-call score of the fitted dose curve at least 0.9, where 1 is the maximum; inactive = score below 0.9.

A short description of this assay: APR_HepG2_NuclearSize_72hr: Apredica 72-hour HepG2 Assay for Nuclear Size (AID 2282925). The settings on record: high-content imaging, actives raise or lower the signal. As to the method:
APR_HepG2_72hr is a cell-based, multiplexed-readout assay that uses HepG2, a human liver cell line, with measurements taken at 72 hours after chemical dosing in a 384-well plate.APR_HepG2_NuclearSize_72hr is one of 10 assay component(s) measured or calculated from the APR_HepG2_72hr assay. It is designed to make measurements of cell phenotype, a form of morphology reporter, as detected with fluorescence intensity signals by HCS Fluorescent Imaging technology.Data from the assay component APR_HepG2_NuclearSize_72hr was analyzed into 1 assay endpoint. This assay endpoint, APR_HepG2_NuclearSize_72hr, was analyzed with bidirectional fitting relative to DMSO as the negative control and baseline of activity. Using a type of morphology reporter, measures of all nuclear dna for gain or loss-of-signal activity can be used to understand the signaling at the nuclear-level. Furthermore, this assay endpoint can be referred to as a primary readout, because this assay has produced multiple assay endpoints where this one serves a signaling function. To generalize the intended target to other relatable targets, this assay endpoint is annotated to the cell morphology intended target family, where the subfamily is organelle conformation.
Cells were treated with dimethyl sulfoxide (DMSO) as a solvent control at a final concentration of 0.5% v/v or with compounds in DMSO with a resulting final DMSO concentration of 0.5% v/v. Compound treatment was done at concentrations of 0.39, 0.78, 1.56, 3.12, 6.24, 12.5, 25, 50, 100, and 200 uM in duplicate on each plate. Cells were treated with compounds for 1, 24, or 72 hr. Carbonyl […] m-chloro-phenylhydrazone (CCCP) and taxol were used as positive controls for mitochondrial function and cytoskeletal stability, respectively; DMSO served as the negative control for this experiment. Cells were fixed by the direct addition of 50 uL formaldehyde in Hank's Balanced Salt Solution (HBSS) to a final concentration of 3.7%. After incubation in the fixation medium for 30 min at room temperature (293-298 K), cells were rinsed twice with HBSS and treated with cell permeabilization buffer (16 uL of 0.5% Triton X-100) for 10 min at room temperature (293-298 K) before labeling. For mitochondrial membrane potential and mitochondrial measurements, pre-fixed cells were incubated with 50 uL of MitoTracker Red CMXRos (Invitrogen) at a concentration of 250 nM for 30 min before fixation. In the remaining cases, post-fixed cells were labeled by incubation with a multiplexed mixture of primary antibodies in HBSS for 60 min at room temperature (293-298 K) to detect immunoreactivity of c-Jun (1:500), phospho-histone H3 (1:100), phospho-histone H2A.x (1:200), p53 (1:400), alpha-tubulin (1:200) and Hoechst 33342 (2 ug/mL). Cells were labeled for multiplexed imaging on two separate plates: a) Hoechst 33342, MitoTracker Red, phospho-histone H3, and alpha-tubulin, and b) Hoechst 33342, phospho-histone H2A.x, and c-Jun. A final rinse with HBSS (50 uL) was performed before analysis. The primary and secondary antibodies for the proteins were phospho-histone H3 (rabbit anti-phospho-histone H3 and FITC-donkey anti-rabbit IgG), phospho-histone H2A.x (mouse anti-phospho-histone H2A.x and FITC-donkey anti-mouse IgG), c-Jun (rabbit anti-phospho-c-Jun and Cy3-donkey anti-rabbit IgG), p53 (sheep anti-p53 and Cy5-donkey anti-sheep IgG), alpha-tubulin (mouse anti-alpha-tubulin and Cy5-donkey anti-mouse IgG). These antibodies are available as the CellCiphr HepG2 assay kit (Millipore).Digital images of each well were captured using a Cellomics ArrayScan VTI (Thermo Scientific Cellomics) (0.8 NA objective, 0.63x optical coupler, and XF-93 filter set) at 20x magnification. The images were acquired using the autofocus feature of the ArrayScan instrument, which entails the following steps. First, the camera focuses on channel 1 (Hoechst 33342), where nuclei are identified. Second, a Z offset of 1 um is used for capturing mitochondria (MitoTracker Red). […]
In the case of `COc1cc(OC)nc(NC(=O)NS(=O)(=O)c2ncccc2OCC(F)(F)F)n1`, the outcome was inactive. For the compound `CC(C)Nc1nc(Cl)nc(NC(C)C)n1`, the compound was called inactive. As for `COP(=S)(OC)SCn1nnc2ccccc2c1=O`, the entry is “inactive”; as for `C=C(C)CN(CC)c1c([N+](=O)[O-])cc(C(F)(F)F)cc1[N+](=O)[O-]`, “inactive”. As for `O=P(O)(O)CCCl`, the entry is “inactive”; as for `CC(C)=CC1C(C(=O)OCc2coc(Cc3ccccc3)c2)C1(C)C` (stereo not given), “inactive”; as for `O=C(O)c1c(Cl)ccc2cc(Cl)cnc12`, “inactive”.

Turning to `Cc1cnc(C2=NC(C)(C(C)C)C(=O)N2)c(C(=O)O)c1` (stereo not given), the result was inactive.

Regarding `COCC(=O)N(c1c(C)cccc1C)C(C)C(=O)OC` (stereo not given), the call was inactive.

Take `CC(C)C1(C)N=C(c2ncccc2C(=O)O)NC1=O` (stereo not given): the outcome was inactive. Consider `CN/C(=N\[N+](=O)[O-])NCc1cnc(Cl)s1`, for which the result was inactive. `CCC(C)n1c(=O)[nH]c(C)c(Br)c1=O` (stereo not given): the outcome was inactive. As to `CCCCOCN(C(=O)CCl)c1c(CC)cccc1CC`, the outcome was inactive.

Consider `CS(=O)(=O)c1cc(C(F)(F)F)ccc1C(=O)c1cnoc1C1CC1`, for which the compound was classed as inactive.

Turning to `CC(C)NC(=O)N1CC(=O)N(c2cc(Cl)cc(Cl)c2)C1=O`, the compound was called inactive. Turning to `CC(C)N1C(=O)c2ccccc2NS1(=O)=O`, the result was inactive. As for `CCOC(=O)C(C)OC(=O)c1cc(Oc2ccc(C(F)(F)F)cc2Cl)ccc1[N+](=O)[O-]` (stereo not given), the entry is “inactive”; as for `Cc1nc(N(C)C)nc(OC(=O)N(C)C)c1C`, “inactive”.

As for `CS(=O)(=O)c1ccc(C(=O)C2C(=O)CCCC2=O)c([N+](=O)[O-])c1`, the compound was called inactive.

Regarding `CCCCC(C#N)(Cn1cncn1)c1ccc(Cl)cc1` (stereo not given), the outcome was inactive. As for `C=CCOC(=O)C(C)(C)OC(=O)c1cc(-n2c(=O)cc(C(F)(F)F)n(C)c2=O)ccc1Cl`, the compound was called inactive. As for `CC1(C)C(C(=O)OC(C#N)c2cccc(Oc3ccccc3)c2)C1(C)C` (stereo not given), the entry is “inactive”; as for `COP(=S)(OC)Oc1ccc([N+](=O)[O-])c(C)c1`, “inactive”; as for `COc1cc(Cl)c(OC)cc1Cl`, “inactive”. Under `CCOc1nc(C(Cl)(Cl)Cl)ns1` stands “inactive”; under `Cc1ccc(N=CN(C)C=Nc2ccc(C)cc2C)c(C)c1`, “inactive”; under `O=C1C2CC=CCC2C(=O)N1SC(Cl)(Cl)Cl` (stereo not given), “inactive”.

For the compound `N#CN=C1SCCN1Cc1ccc(Cl)nc1`, the compound was called inactive. As for `CNC(=O)N(C)c1nnc(C(C)(C)C)s1`, the entry is “inactive”. As for `CCOP(=S)(OCC)Oc1nc(Cl)n(C(C)C)n1`, the entry is “inactive”.

As to `CO/N=C(/C1=NOCCO1)c1ccccc1Oc1ncnc(Oc2ccccc2Cl)c1F`, the compound was classed as inactive. Under `CCOP(=O)(OCC)Oc1nc(Cl)c(Cl)cc1Cl` stands “inactive”; under `Nc1c(Cl)c(F)nc(OCC(=O)O)c1Cl`, “inactive”; under `CC(C)Oc1cccc(NC(=O)c2ccccc2C(F)(F)F)c1`, “inactive”. As for `CC1(C)C(C=C(Cl)Cl)C1C(=O)OC(C#N)c1cccc(Oc2ccccc2)c1` (stereo not given), the entry is “inactive”; as for `O=c1n(Cl)c(=O)n(Cl)c(=O)n1Cl`, “inactive”. As to `N#Cc1c[nH]cc1-c1cccc2c1OC(F)(F)O2`, the compound was called inactive.

With `CCCC(=NOCC)C1=C(O)CC(CC(C)SCC)CC1=O` (stereo not given), the compound was classed as inactive.

Turning to `CCSC(=O)N1CCCCCC1`, the outcome was inactive. On to `COC(=O)NS(=O)(=O)c1ccc(N)cc1`, for which the compound was classed as inactive.
